# Screening data as filed in PubChem.
# Pf growth 48h – inhibits P. falciparum growth in the first generation, 48 h | P. falciparum luciferase growth in erythrocytes, 48 h | Potency, µM (highest dose often 28.7 µM), without a hit: at the highest dose activity change, negative = inhibition, hits mostly inhibitors | 5.9% of 310,000 active | AID 504832; note: potency is the fitted concentration of half-maximal effect; % is set by controls: 0 for no effect and ±100 for the full control effect
#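 Luminescence readout; reporter = integrated firefly luciferase in P. falciparum. RBC culture at 2% hematocrit, 0.1% parasitemia final, 37 C/5% CO2; decreased signal taken as growth inhibition.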
# Pf growth 96h – P. falciparum growth inhibition at 96 hour, primary screen for plastid delayed-death inhibitors; P. falciparum luciferase reporter growth, 96 h; Potency, µM (highest dose often 28.7 µM), without a hit: top-dose activity change, negative = inhibition, most hits filed as inhibitors; 6.9% of 320,000 active; AID 504834; note: potency is the fitted concentration of half-maximal effect; % is set by controls: 0 for no effect and ±100 for the full control effect
#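 96 h incubation, 37 C, 5% CO2, of luciferase-reporter P. falciparum-infected RBCs (2% hematocrit, 0.05% parasitemia final) with test compounds; endpoint luminescence.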
# CHX counter – counter-screen for Shiga toxin inhibitors: cycloheximide protein synthesis inhibition. max response, %. cell reporter, cycloheximide protein synthesis inhibition counterscreen. AID 2314. 12% of 300,000 active; in the data active = max response mostly above about 13%, no sharp cut-off; inactive = mostly below about 14%; note: read at 38.3 µM for the half of the compounds with a filed dose; 0% is about no effect
# SARS PLpro yeast – SARS-CoV PLP inhibition in yeast; S. cerevisiae expressing SARS-CoV PLpro, growth rescue; Potency, µM (doses to about 32.9 µM), inactives show at the highest dose activity, positive = growth rescue, actives largely listed as activators; 0.19% of 330,000 active; AID 485353; calls by dose curve; note: potency is the fitted concentration of half-maximal effect; 0% is about no effect; nearly all actives have a fitted effect of over 55% in size
# NS1 function inh – inhibitors of influenza NS1 protein function; Potency, µM (highest dose often 46.1 µM), without a hit: at the highest dose activity, positive = more growth; 0.4% of 270,000 active; calls by dose curve; note: potency is the fitted concentration of half-maximal effect; actives are rising curves; nearly all actives have a fitted effect of over 50% in size
#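 Compounds were scored for reversing the slow growth caused by influenza A NS1 in S. cerevisiae, measured by optical density at 600 nm. Assay medium contained 2% galactose at pH 6.0; NS1-free yeast of the same strain were the positive control.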
# Shiga toxin inh – Shiga toxin inhibition; 9.2% of 290,000 active; Vero cells, Shiga toxin protein synthesis inhibition reporter; inhibition, % at 38.7 µM; in the data active = inhibition mostly above about 28%, no sharp cut-off; inactive = mostly below about 43%; note: 0% is about no effect
# * = called active by the depositor; ? = inconclusive; · = no result given; [ ] = remark or other dose. This is a sample that favours compounds with a hit; in the whole collection about 21% have one here. Unless noted, calls come from the whole dose curve; as a rule, active = well fitted inhibition curve with a large enough effect; inconclusive = small, poorly fitted or top-dose-only effect, or another doubt; inactive = no such curve, though single readings can be large or run the other way.
SMILES,Pf growth 48h,Pf growth 96h,CHX counter,SARS PLpro yeast,NS1 function inh,Shiga toxin inh
O=C(NCc1nc(-c2ccc(C(F)(F)F)cc2)no1)Nc1ccc(OC(F)(F)F)cc1,-23%,-9%,-3,-3%,2%,3
O=C(CC1S/C(=N/N=C/c2cccs2)NC1=O)Nc1ccc(Cl)c(Cl)c1 (stereo not given),17%,?,-7,8%,0%,-10
Cc1ccc(CNC(=O)C2CCCN(S(=O)(=O)c3ccc(F)cc3)C2)cc1 (stereo not given),12%,?,5,0%,-3%,25
Cc1ccc(C(C)C)c(OCCN2C(=O)NC(C)(C)C2=O)c1,?,·,7,2%,2%,-16
C=CCn1cccc(C(=O)Nc2ccc(C)cc2)c1=O,·,188%,77*,-5%,-43%,102*
c1ccc(-c2nnc(-c3ccccn3)nc2NC2CCCCC2)cc1,0.93µM*,·,24,-50%,-151%,19
Cc1ccc(S(=O)(=O)N2CCN(C(=O)CN3C(=O)CNC3=O)CC2)cc1,-18%,-12%,·,-4%,·,·
COc1ccc(NC(=O)CSc2nccn2Cc2ccccc2)cc1,-12%,-16%,53*,9%,-5%,164*
Nc1cnn(Cc2ccccc2F)c1,-11%,33%[1.15 µM],2,14%,·,-5
CCOc1ccc(N/C=C/C(=O)c2ccc(OC)c(OC)c2)cc1,59%,54%,41*,-2%,-1%,82*
O=C1NCCCCC1NS(=O)(=O)c1ccc(F)c(F)c1 (stereo not given),37%,22%,-3,0%,2%,-1
CCOC(=O)c1c(NC(=O)CSc2nnc(-c3ccncc3)n2Cc2ccco2)sc(C)c1C,-12%,·,-2,-1%,4%,-38
COCCNc1c2c(nc3c(-c4ccccc4)c(C)nn13)CCCC2,?,9%,2,-20%,-171%,-9
O=C(CCC(=O)N1CCOc2ccccc21)Nc1ccccc1Br,11%,29%,1,-1%,-12%,-5
O=C(CN1CCCC1)Nc1sc2c(c1C(=O)Nc1ccc(Br)cc1)CCC2,12µM*,?,-3,2%,6%,1
O=C(Nc1ccc2c(c1)OCCO2)c1cc2sccc2n1Cc1ccc(F)cc1,?,10µM*,31*,-8%,-1%,65*
C=CCN(CC=C)Cc1c(O)ccc2c(=O)c(-c3ccccc3)coc12,?,7%,10,-4%,0%,9
O=C(CCl)NCCCCCCCCCNC(=O)CCl,1.9µM*,1.5µM*,1,?,-45%,14
COc1ccc(NC(=O)CCC(=O)OCC(=O)c2ccc(Oc3ccc([N+](=O)[O-])cc3)cc2)cc1,9%,9.3µM*,1,-21%,9%,-13
Cc1cc(C)c(NC(=O)C2CCCN(S(=O)(=O)c3c(C)noc3/C=C/N(C)C)C2)c(C)c1 (stereo not given),?,13µM*,-1,-4%,14%,1
CC(=O)Nc1ccc(S(=O)(=O)NCCC(=O)NCC2COc3ccccc3O2)cc1 (stereo not given),?,-2%,-2,?,-9%,11
CSCC[C@H](NC(=O)NCc1ccc(F)cc1)C(=O)O,-3%,-4%,2,-3%,-2%,-6
CCN1CCN(C(=O)C2CCN(S(=O)(=O)c3ccc(SC)cc3)CC2)CC1,-19%,10%,11,1%,10%,-8
Cn1c(Cl)nc2ccccc21,5%,14%,-2,-4%,8%,-3
O=c1[nH]c(=O)n(Cc2ccccc2)c2nc(-c3ccco3)cc(C(F)(F)F)c12,?,5.9µM*,-3,-1%,-4%,-3
SMILES,Pf growth 48h,Pf growth 96h,CHX counter,SARS PLpro yeast,NS1 function inh,Shiga toxin inh
CC[n+]1c(/C=C/N(C)c2ccccc2)oc2ccc(F)cc21,2.9µM*,?,0,-5%,3%,9
CCn1cc(C(=O)NCCCN2CCC(C)CC2)c2cc(OC)c(OC)cc2c1=O,·,-15%,-2,-14%,1%,-10
CCOc1ccc2c(c1)-c1c(ssc1=S)C(C)(C)N2C(=O)c1ccco1,2.3µM*,1.3µM*,-2,1%,30%,-9
O=C(OC(C(=O)NCc1ccco1)C(OC(=O)c1ccccc1)C(=O)NCc1ccco1)c1ccccc1 (stereo not given),10%,6%,17*,19%,19%,66*
Cc1cc(N2CCCCC2)nc2ccc(NC(=O)CCC(=O)NCCC(C)C)cc12,·,?,35*,4%,2%,49*
CC1CCCCN1CC(=O)c1c(N)n(Cc2ccccc2)c(=O)n(C)c1=O (stereo not given),-20%,1%,-2,1%,·,-5
COc1ccc(CCc2nc(-c3ccc(-n4cccc4)cc3)no2)cc1,·,56%,-3,0%,6%,-8
COc1ccc2nc(NC(=O)C3CC(=O)N(c4ccc5c(c4)OCCO5)C3)sc2c1 (stereo not given),?,?,·,-2%,·,·
COc1ccc(-n2c(C)cc(C(=O)COC(=O)Cc3n[nH]c(=O)c4ccccc34)c2C)cc1,12µM*,2.1µM*,-6,-20%,17%,14
COCCNC(=O)c1ccc(N2CC3CC(C2)c2cccc(=O)n2C3)c(NC(=O)c2ccc(Br)o2)c1 (stereo not given),19%,-4%,1,14%,-3%,15
O=C(O)CNCC1COc2ccccc2O1 (stereo not given),0%,126%,-3,5%,0%,9
Cc1cccnc1NC(=O)c1ccccc1-c1ccccc1C(=O)Nc1ncccc1C,10%,37%,12,2%,13%,20
O=C(CCCOc1ccc(Cl)cc1Cl)NCCCO,13%,?,12,2%,10%,-20
COc1ccc(C(=O)Nc2ccc(S(=O)(=O)NCc3ccco3)cc2)cc1OC,-12%,-17%,-2,-3%,10%,14
CC1(C)CC2(CCO1)C(Nc1ccccc1)=NC(=S)N2c1ccccc1 (stereo not given),?,?,0,-1%,5%,2
CC(C)n1nnnc1SCC(=O)N(C)C1CCS(=O)(=O)C1 (stereo not given),·,·,·,13%,·,·
S=C(NCC1CCCO1)n1nnc2ccccc21 (stereo not given),?,?,31*,-5%,?,-1
Oc1ccc(Nc2nc(-c3cccnc3)cs2)cc1,76%,?,38*,4%,-3%,·
CCN(Cc1ccccc1)C(c1cc2cc(C)cc(C)c2[nH]c1=O)c1nnnn1CCOC (stereo not given),?,0%,-1,1%,-51%,10
CC(C)(C)c1ccc(/C=C/C(=O)N2CCOCC2)cc1,244%,56%,66*,18%,9%,113*
O=C(O)CC/C(=N/NC(=O)CNC(=O)c1ccc2c(c1)OCCO2)c1ccccc1,18%,2%,-7,-3%,10%,-6
Clc1ccccc1C(c1nnnn1Cc1ccco1)N1CCN(Cc2ccco2)CC1 (stereo not given),15µM*,3%,5,2%,-3%,36
